Assay results: the supplement of paper PMC12494721
Where a name gives a salt, the structure may show the parent alone.

What follows are molecules tested on Klebsiella aerogenes DSM 30053 (assay: fold change of Cadaverine concentration vs plate DMSO controls (fold change (ratio)); higher = more amine produced, active = hit call of the paper (significant change in both replicates, either direction)). Settings: incubation time: 27 h, anaerobic, 37 °C.
Summary of the method: (§1)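 Using LC–triple-quadrupole MS with dynamic MRM, amines were quantified against external calibration curves and corrected for drift within each batch. Samples were whole anaerobic mGAM cultures of four gut strains, grown 27 h at 37 °C from OD 0.1 before 1:1 dilution, extracted with cold acetonitrile/methanol containing 0.1% formic acid and centrifuged. Compounds were present at 20 µM final (sweeteners at 50 µM final). The numbers are fold changes versus plate DMSO controls, each the mean of 2 biological replicates.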

Fold change of Cadaverine concentration, inactive:
CC(C)Oc1ccc2c(=O)c(-c3ccccc3)coc2c1 [Ipriflavone] (20 µM) 0.989, CC[C@@H]1C(=O)OC[C@@H]1Cc1cncn1C [Pilocarpine nitrate] (20 µM) 0.993, COC(=O)[C@@H]1[C@H]2C[C@H]3c4[nH]c5ccccc5c4CCN3C[C@@H]2CC[C@@H]1O [Yohimbine hydrochloride] (20 µM) 1.02, CC(=O)N1CCN(c2ccc(OCC3COC(Cn4ccnc4)(c4ccc(Cl)cc4Cl)O3)cc2)CC1 (stereo unspecified) [Ketoconazole] (20 µM) 0.994, CN1C(C(=O)Nc2ccccn2)=C(O)c2ccccc2S1(=O)=O [Piroxicam] (20 µM) 1.04, NS(=O)(=O)c1cc2c(cc1Cl)NC(Cc1ccccc1)NS2(=O)=O (stereo unspecified) [Benzylhydrochlorothiazide] (20 µM) 1.01, Cc1cc2c(cc1S(N)(=O)=O)S(=O)(=O)CCC2 [Meticrane] (20 µM) 0.986, OC[C@@H](O)[C@@H](O)[C@@H](O)[C@@H](O)CO [Allitol] (50 µM) 1.02, Cc1c(N(C)C)c(=O)n(-c2ccccc2)n1C [Amidopyrine] (20 µM) 1.03

The molecules below were run on Ruminococcus gnavus DSM 108212 (assay: fold change of 2-Phenylethylamine concentration vs plate DMSO controls (fold change (ratio)); higher = more amine produced, active = hit call of the paper (significant change in both replicates, either direction)). Settings: incubation time: 27 h, anaerobic, 37 °C.
Summary of the method: as §1

Fold change of 2-Phenylethylamine concentration, active:
CCOC(=O)[N-]c1c[n+](N2CCOCC2)no1 [Molsidomine] (20 µM) 0.14, CC[C@H]1OC(=O)[C@H](C)[C@@H](O[C@H]2C[C@@](C)(OC)[C@@H](O)[C@H](C)O2)[C@H](C)[C@@H](O[C@@H]2O[C@H](C)C[C@H](N(C)C)[C@H]2O)[C@](C)(O)C[C@@H](C)C(=O)[C@H](C)[C@@H](O)[C@]1(C)O [Erythromycin] (20 µM) 0.137

Fold change of 2-Phenylethylamine concentration, inactive:
Oc1c(Cl)cc(Cl)c2cccnc12 [Chloroxine] (20 µM) 0.681, O=C1NCCN1CCN1CCC(c2cn(-c3ccc(F)cc3)c3ccc(Cl)cc23)CC1 [Sertindole] (20 µM) 1.09, CCSc1ccc2c(c1)N(CCCN1CCN(C)CC1)c1ccccc1S2 [Thiethylperazine maleate] (20 µM) 0.915, Cc1ccsc1/C=C/C1=NCCCN1C [Morantel tartrate] (20 µM) 0.957, COc1cc(C)nc(-n2nc(C)cc2OC)n1 [Epirizole] (20 µM) 1.02, CCC1(c2ccccc2)NC(=O)N(C)C1=O (stereo unspecified) [Mephenytoin] (20 µM) 1.03, CCCCCCCC/C=C\CCCCCCCCCCCC(=O)O [Erucic acid] (20 µM) 0.86, C#CCN(C)CCCOc1ccc(Cl)cc1Cl [Clorgyline hydrochloride] (20 µM) 0.974, CC1=NN(c2ccccc2)C(=O)C1 [Edaravone] (20 µM) 0.984, CC(=O)N[C@H]1[C@H]([C@H](O)[C@H](O)CO)OC(C(=O)O)=C[C@@H]1NC(=N)N [Zanamivir] (20 µM) 1.09, Cc1ccc(S(=O)(=O)NC(=O)NN2CCCCCC2)cc1 [Tolazamide] (20 µM) 1.18, CN1CCN(C2=Nc3cc(Cl)ccc3Nc3ccccc32)CC1 [Clozapine] (20 µM) 0.92, CCCNC(C)(C)C(=O)Nc1ccccc1C [Quatacaine] (20 µM) 1.04, CN(C)c1cc(NC(=O)CNC(C)(C)C)c(O)c2c1C[C@H]1C[C@H]3[C@H](N(C)C)C(=O)C(C(N)=O)=C(O)[C@@]3(O)C(=O)C1=C2O [Tigecycline] (20 µM) 1.13, CCN(CC)CCOC(=O)C(Cc1cccc2ccccc12)CC1CCCO1 (stereo unspecified) [Nafronyl oxalate] (20 µM) 1.01, CCN(CC)CCOC(=O)C1(C2CCCCC2)CCCCC1 [Dicyclomine hydrochloride] (20 µM) 0.815, NC(=O)NS(=O)(=O)c1ccc(N)cc1 [Sulfacarbamide] (20 µM) 0.972, O=c1[nH]cc(F)c(=O)[nH]1 [5-fluorouracil] (20 µM) 0.918, NC(=O)N/N=C/c1ccc([N+](=O)[O-])o1 [Nitrofural] (20 µM) 0.836, COC(=O)C1=C(C)NC(C)=C(C(=O)OC2CCCN(Cc3ccccc3)C2)C1c1cccc([N+](=O)[O-])c1 (stereo unspecified) [Benidipine hydrochloride] (20 µM) 0.986
